# Experimental data as given in PubChem BioAssay (NCATS).
# Several values for one entry are separate records, joined by “and”; a condition that tells them apart may be missing. Identical values can stand only once. A number with no mark means an inactive call. Records with an inconclusive call do not appear. Some of the results follow. Entries that show only a call come without a potency. Activity calls are given as the source filed them. Unless noted, calls come from the whole dose curve; as a rule, active = well fitted curve in the direction sought with a large enough effect; inconclusive = small, poorly fitted or top-dose-only effect, or another doubt; inactive = no such curve, though single readings can be large; an effect the other way counts as inactive or inconclusive.
# Columns and labels:
# [1] = target: Androgen receptor (Homo sapiens) (UniProt P10275); experiment: qHTS assay for small molecule antagonists of androgen receptor signaling (AID 588516; active = well fitted curve in the direction sought with a large enough effect in the signal ratio, with a control signal flat, not every such curve was filed as active; the % refers to the signal ratio); details: AR-UAS-bla HEK293, beta-lactamase ratio, antagonist mode, 16 h; series mostly up to 76.8 µM
# Method in brief: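 Antagonist-mode qHTS: inhibition of R1881 (10 nM)-driven beta-lactamase expression in GripTite HEK 293 cells is measured after 16 h; values are Hill-derived IC50s normalized between R1881 and DMSO wells.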
# [2] = target: Peroxisome proliferator-activated receptor delta (Homo sapiens) (UniProt Q03181); experiment: qHTS assay for small molecule antagonists of peroxisome proliferator-activated receptor delta signaling (AID 588535; active = well fitted inhibition curve with a large enough effect in the signal ratio, with a control signal flat, not every such curve was filed as active; the % refers to the signal ratio); details: HEK293T PPARd-UAS-bla, beta-lactamase FRET ratio, 18 h; series mostly up to 76.7 µM
# Method in brief: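 Beta-lactamase reporter read-out (405 nm excitation, 460/530 nm emission) after CCF4 loading for 2 hrs at RT. HEK293T PPAR-delta-UAS-bla cells, 2% charcoal/dextran FBS, compounds for 18 hrs at 37 C. Hill fit gave IC50 and efficacy.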
# [3] = target: Cytochrome P450 3A4 (Homo sapiens) (UniProt P08684); experiment: qHTS Assay for Activators of Cytochrome P450 3A4 (AID 885); details: recombinant CYP3A4, Luciferin-PPXE luminescence, 60 min; series mostly up to 11.4 µM; note: nearly all actives have a fitted effect of over 65% in size
# Method in brief: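 Luminescent readout of luciferin formed from 25 uM Luciferin-PPXE (KM level) by 20 nM CYP3A4 in 200 mM KPO4, with 60 min NADPH-driven reaction at room temperature after 10 min compound exposure. Ketoconazole (57 uM) defined 100% inhibition.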
# [4] = target: Androgen receptor (Homo sapiens) (UniProt P10275); experiment: qHTS assay for small molecule agonists of androgen receptor signaling (AID 588515; active = well fitted curve in the direction sought with a large enough effect in the signal ratio, with a control signal flat; the % refers to the signal ratio); details: AR-UAS-bla HEK293, beta-lactamase ratio, agonist 16 h; stronger effect = higher value
# Method in brief: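 Stimulation of an AR-responsive β-lactamase reporter in GripTite HEK293 cells was measured after 16 h compound exposure at 37 °C, via CCF4 fluorescence after 2 h RT. EC50 from Hill fits, normalized to R1881 at 30 nM.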
# [5] = target: DNA dC->dU-editing enzyme APOBEC-3G (Homo sapiens) (UniProt Q9HC16); experiment: qHTS for inhibitors of Vif-A3G interactions: Validation (AID 588379); details: Vif-A3G protein interaction assay; series mostly up to 46.1 µM
# Method in brief: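 Yellow fluorescence (Ex 488, Em 500-530) of Vif-coexpressing HeLa A3G-eYFP cells, scanned by Acumen cytometer, reports blocked A3G degradation. Cells plated at 700/well overnight at 37 deg C before compound addition, then a further overnight compound incubation at 37 deg C.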
# [6] = target: ATP-dependent 6-phosphofructokinase (Trypanosoma brucei brucei) (UniProt O15648); experiment: qHTS Assay to Find Inhibitors of T. brucei phosphofructokinase: hit validation (AID 492961); details: T. brucei PFK, ADP-Glo luminescence; series mostly up to 51.4 µM
# Method in brief: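 Luminescence from ADP-Glo reports ADP generated as T. brucei PFK (1.25 nM) phosphorylates 0.5 mM fructose-6-phosphate using 0.1 mM ATP. Reactions ran 45 min at room temperature, pH 8.0.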
# CP185 = experiment: qHTS profiling for inhibitors of Plasmodium falciparum proliferation (AID 504749); note: nearly all actives have a fitted effect of over 60% in size; details: P. falciparum in erythrocytes, SYBR Green DNA, 72 h; series mostly up to 28.7 µM
# Method in brief: (§1)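 SYBR Green fluorescence (ex 485 nm, em 535 nm) reports parasite DNA after 72 h compound exposure of infected red cells at 0.3% parasitemia, 2.5% hematocrit; signal normalized to 0.29 uM artemisinin and vehicle wells.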
# CP191 = experiment: as above; details: P. falciparum in erythrocytes, SYBR Green DNA, 72 h; series mostly up to 28.7 µM
# Method in brief: as §1
# CP192 = experiment: as above; details: P. falciparum in erythrocytes, SYBR Green DNA, 72 h; series mostly up to 28.7 µM
# Method in brief: as §1
# CP194 = experiment: as above; details: P. falciparum in erythrocytes, SYBR Green DNA, 72 h; series mostly up to 28.7 µM
# Method in brief: as §1
# CP201 = experiment: as above; details: P. falciparum in erythrocytes, SYBR Green DNA, 72 h; series mostly up to 28.7 µM
# Method in brief: as §1
# CP203 = experiment: as above; details: P. falciparum in erythrocytes, SYBR Green DNA, 72 h; series mostly up to 28.7 µM
# Method in brief: as §1
# DFO2036 = experiment: as above; details: P. falciparum in erythrocytes, SYBR Green DNA, 72 h; series mostly up to 28.7 µM
# Method in brief: as §1
# DIV30 = experiment: as above; details: P. falciparum in erythrocytes, SYBR Green DNA, 72 h; series mostly up to 28.7 µM
# Method in brief: as §1
# P94_40 = experiment: as above; details: P. falciparum in erythrocytes, SYBR Green DNA, 72 h; series mostly up to 28.7 µM
# Method in brief: as §1
# PC49 = experiment: as above; details: P. falciparum in erythrocytes, SYBR Green DNA, 72 h; series mostly up to 28.7 µM
# Method in brief: as §1
# TAB113 = experiment: as above; details: P. falciparum in erythrocytes, SYBR Green DNA, 72 h; series mostly up to 28.7 µM
# Method in brief: as §1
# [7] = target: DNA repair nuclease/redox regulator APEX1 (Homo sapiens) (UniProt P27695); experiment: Confirmation qHTS Assay for Inhibitors of the Human Apurinic/apyrimidinic Endonuclease 1 (APE1) (AID 2572); details: purified APE1, fluorogenic abasic-site DNA cleavage; series mostly up to 57.1 µM; note: nearly all actives have a fitted effect of over 30% in size; note: potency is the fitted concentration of half-maximal effect
# Method in brief: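 APE1 preincubated 15 min RT with compound; 50 nM TAMRA/BHQ-2 THF-abasic duplex added; kinetic fluorescence, 3 reads at 60 s intervals, Ex 525/Em 598; progress = read 3 minus read 1.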
# [8] = Counterscreen for APE1 Inhibitors: Fluorescent Dye Displacement Assay (AID 2564); details: DNA fluorescent dye displacement counterscreen, fluorescence; series mostly up to 28.5 µM;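 note: loss of thiazole orange fluorescence as the dye is displaced from duplex DNA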
# Method in brief: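 Counterscreen flags promiscuous DNA binders: compounds displacing ThO from duplex DNA (abasic THF site, 50 nM) reduce 540 nm emission (480 nm excitation). ThO 250 nM final; Tris-HCl pH 7.5 with NaCl, MgCl2 and Tween-20.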
# [9] = target: DNA repair nuclease/redox regulator APEX1 (Homo sapiens) (UniProt P27695); experiment: qHTS FP-Based Assay for Inhibitors of the Human Apurinic/apyrimidinic Endonuclease 1 (APE1) (AID 2573); details: APE1 binding to TAMRA-labelled double-stranded DNA, fluorescence polarization displacement; series mostly up to 28.5 µM; note: potency is the fitted concentration of half-maximal effect
# Sequence of DNA repair nuclease/redox regulator APEX1 (Homo sapiens) (P27695 whole entry, looked up): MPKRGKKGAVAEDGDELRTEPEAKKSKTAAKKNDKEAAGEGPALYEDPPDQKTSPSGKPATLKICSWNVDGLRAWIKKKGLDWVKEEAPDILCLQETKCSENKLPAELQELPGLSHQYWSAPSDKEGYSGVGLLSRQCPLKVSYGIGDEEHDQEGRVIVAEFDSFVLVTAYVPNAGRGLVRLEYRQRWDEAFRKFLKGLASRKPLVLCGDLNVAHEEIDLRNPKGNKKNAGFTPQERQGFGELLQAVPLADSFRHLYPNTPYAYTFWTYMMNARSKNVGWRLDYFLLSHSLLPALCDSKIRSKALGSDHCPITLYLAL
# Sequence of Peroxisome proliferator-activated receptor delta (Homo sapiens) (Q03181 whole entry, looked up): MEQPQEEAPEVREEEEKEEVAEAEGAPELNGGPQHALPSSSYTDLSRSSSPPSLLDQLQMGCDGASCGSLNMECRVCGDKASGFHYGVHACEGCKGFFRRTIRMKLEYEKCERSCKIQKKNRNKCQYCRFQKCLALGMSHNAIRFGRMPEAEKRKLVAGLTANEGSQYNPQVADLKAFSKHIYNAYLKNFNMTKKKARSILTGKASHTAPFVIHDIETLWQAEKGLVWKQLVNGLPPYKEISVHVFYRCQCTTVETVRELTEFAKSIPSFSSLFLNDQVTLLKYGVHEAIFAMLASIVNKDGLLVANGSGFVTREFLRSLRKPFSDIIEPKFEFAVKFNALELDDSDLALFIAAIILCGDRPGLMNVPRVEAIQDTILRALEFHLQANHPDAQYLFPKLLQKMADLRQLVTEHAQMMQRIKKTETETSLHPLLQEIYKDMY
# Sequence of Cytochrome P450 3A4 (Homo sapiens) (P08684 whole entry, looked up): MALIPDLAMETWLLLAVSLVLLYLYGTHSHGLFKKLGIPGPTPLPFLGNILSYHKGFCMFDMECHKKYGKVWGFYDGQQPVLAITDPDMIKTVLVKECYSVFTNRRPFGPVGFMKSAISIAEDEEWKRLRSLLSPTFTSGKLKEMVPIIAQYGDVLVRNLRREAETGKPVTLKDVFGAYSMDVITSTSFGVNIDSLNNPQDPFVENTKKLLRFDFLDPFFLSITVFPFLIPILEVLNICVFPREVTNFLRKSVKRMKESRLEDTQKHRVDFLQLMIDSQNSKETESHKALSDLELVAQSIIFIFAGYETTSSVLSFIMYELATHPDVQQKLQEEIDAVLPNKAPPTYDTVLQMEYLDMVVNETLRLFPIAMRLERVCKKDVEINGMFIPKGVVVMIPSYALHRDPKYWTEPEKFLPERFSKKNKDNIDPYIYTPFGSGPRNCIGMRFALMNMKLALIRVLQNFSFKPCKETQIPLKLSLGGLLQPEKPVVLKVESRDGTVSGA
# Sequence of Androgen receptor (Homo sapiens) (P10275 whole entry, looked up): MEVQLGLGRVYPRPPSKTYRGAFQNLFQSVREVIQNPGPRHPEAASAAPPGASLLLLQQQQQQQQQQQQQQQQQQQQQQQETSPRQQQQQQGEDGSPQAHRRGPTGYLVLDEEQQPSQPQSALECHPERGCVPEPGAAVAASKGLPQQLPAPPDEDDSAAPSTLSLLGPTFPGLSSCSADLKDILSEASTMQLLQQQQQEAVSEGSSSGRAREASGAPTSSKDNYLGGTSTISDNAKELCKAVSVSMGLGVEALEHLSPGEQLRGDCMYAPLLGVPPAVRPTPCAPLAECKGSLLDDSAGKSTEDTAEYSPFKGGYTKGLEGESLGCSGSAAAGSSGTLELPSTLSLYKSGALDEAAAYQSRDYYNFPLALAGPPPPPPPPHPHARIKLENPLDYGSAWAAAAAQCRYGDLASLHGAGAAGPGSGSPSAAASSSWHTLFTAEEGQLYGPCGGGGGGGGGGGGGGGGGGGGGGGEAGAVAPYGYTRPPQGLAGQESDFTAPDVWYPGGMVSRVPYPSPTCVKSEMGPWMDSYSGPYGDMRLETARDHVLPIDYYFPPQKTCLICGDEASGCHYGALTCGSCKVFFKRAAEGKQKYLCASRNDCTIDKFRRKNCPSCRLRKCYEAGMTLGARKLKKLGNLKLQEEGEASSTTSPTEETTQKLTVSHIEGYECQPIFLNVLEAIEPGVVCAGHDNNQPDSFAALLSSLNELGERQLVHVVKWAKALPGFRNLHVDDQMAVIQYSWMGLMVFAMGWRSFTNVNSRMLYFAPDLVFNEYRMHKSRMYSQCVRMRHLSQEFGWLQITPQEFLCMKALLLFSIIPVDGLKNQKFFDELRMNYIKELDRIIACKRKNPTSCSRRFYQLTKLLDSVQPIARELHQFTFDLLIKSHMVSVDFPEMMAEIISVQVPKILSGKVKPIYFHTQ
# Sequence of DNA dC->dU-editing enzyme APOBEC-3G (Homo sapiens) (Q9HC16 whole entry, looked up): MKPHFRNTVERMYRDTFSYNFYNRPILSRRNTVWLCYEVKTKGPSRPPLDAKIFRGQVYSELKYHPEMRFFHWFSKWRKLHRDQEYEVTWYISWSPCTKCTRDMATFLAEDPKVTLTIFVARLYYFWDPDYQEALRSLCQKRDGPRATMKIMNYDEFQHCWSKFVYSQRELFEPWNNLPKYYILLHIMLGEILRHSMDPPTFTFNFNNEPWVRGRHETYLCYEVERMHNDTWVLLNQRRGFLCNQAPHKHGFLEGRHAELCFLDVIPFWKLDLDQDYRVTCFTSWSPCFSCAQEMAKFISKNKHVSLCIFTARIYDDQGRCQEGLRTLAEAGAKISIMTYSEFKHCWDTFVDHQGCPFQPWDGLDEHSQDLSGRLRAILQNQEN
# Sequence of ATP-dependent 6-phosphofructokinase (Trypanosoma brucei brucei) (O15648 whole entry, looked up): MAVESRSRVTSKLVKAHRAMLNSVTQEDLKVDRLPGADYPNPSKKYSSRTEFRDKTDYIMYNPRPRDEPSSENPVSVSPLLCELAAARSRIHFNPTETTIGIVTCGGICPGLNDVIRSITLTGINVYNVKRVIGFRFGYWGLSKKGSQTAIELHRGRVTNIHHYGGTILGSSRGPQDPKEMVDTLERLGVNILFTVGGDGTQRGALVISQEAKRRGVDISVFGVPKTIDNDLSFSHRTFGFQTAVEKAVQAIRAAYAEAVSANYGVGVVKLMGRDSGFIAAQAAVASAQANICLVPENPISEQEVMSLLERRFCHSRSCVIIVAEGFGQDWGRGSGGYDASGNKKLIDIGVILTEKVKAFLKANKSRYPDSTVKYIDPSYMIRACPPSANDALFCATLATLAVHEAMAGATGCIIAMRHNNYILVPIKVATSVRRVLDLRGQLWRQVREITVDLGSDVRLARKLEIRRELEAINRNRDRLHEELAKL
structure (smiles),measurement,setting,value
C/C=C/C=C/C=O,outcome,[1],inactive
same,outcome,[2],inactive
CCCCCCCC/C=C\CCCCCCCC(=O)N(CCO)CCO,Potency,[3],inactive
same,outcome,[2],inactive
CC1=C(/C=C/C(C)=C/C=C/C(C)=C/C=O)C(C)(C)CCC1,Potency,[3],inactive
c1ccc(SCCSc2ccccc2)cc1,activation,[4],12.3%
CCN(CC)c1ccc(N)cc1,Potency,[3],inactive
Oc1cc2c(cc1O)[C@H]1c3ccc(O)c(O)c3OC[C@@]1(O)C2,Potency,[3],inactive
same,outcome,[5],inactive
Cc1c(C(=O)O)c(O)cc2c1C(=O)c1c(O)c([C@H]3O[C@H](CO)[C@@H](O)[C@H](O)[C@H]3O)c(O)c(O)c1C2=O,Potency,[3],inactive
same,outcome,[6],inactive
same,outcome,[5],inactive
same,Potency,CP185,inactive
same,Potency,CP191,inactive
same,Potency,CP192,inactive
same,Potency,CP194,inactive
same,Potency,CP201,inactive
same,Potency,CP203,inactive
same,Potency,DFO2036,inactive
same,Potency,DIV30,inactive
same,Potency,P94_40,inactive
same,Potency,PC49,inactive
same,Potency,TAB113,inactive
C=CC(=O)OCCCCCCOC(=O)C=C,activation,[4],1.98%
same,outcome,[2],inactive
COc1ccc(NC(=O)CSc2nc(NS(=O)(=O)c3ccc(C)cc3)cc(=O)[nH]2)cc1,Potency,[7],39.8 µM (active)
Nc1ccc(N)c(Cl)c1,Potency,[3],inactive
same,outcome,[2],inactive
CN(C)c1ccc(C(=N)c2ccc(N(C)C)cc2)cc1,Potency,[3],inactive
N/C(=N\OC(=O)Nc1ccccc1)c1ccno1,outcome,[8],inactive
same,Potency,[7],inactive
same,Potency,[9],inactive
Cc1cc2nc(N)sc2cc1C,Potency,[3],inactive
O=[N+]([O-])c1cc(N(CCO)CCO)ccc1NCCO,activation,[4],15% and 1.64%
same,outcome,[1],inactive
S=C(NC1CCCCC1)NC1CCCCC1,Potency,[3],inactive
Cc1ccc(O)c(N)c1,outcome,[2],inactive
O=C(O)c1ccc([N+](=O)[O-])cc1,outcome,[2],inactive
Cc1ccc(Cc2cnc(N)s2)o1,outcome,[8],inactive
same,Potency,[7],inactive
Nc1ccccc1O,outcome,[2],inactive
Cc1cc(-c2ccc(N=Nc3cc(S(=O)(=O)O)c4ccccc4c3N)c(C)c2)ccc1N=Nc1cc(S(=O)(=O)O)c2ccccc2c1N,Potency,[3],inactive
CCOCN(C(=O)Cn1c(C(C)O)nc2ccccc21)c1c(C)cccc1CC (stereo not given),Potency,[7],inactive
O=c1nc2s/c(=C\c3ccco3)c(=O)n2nc1Cc1ccccc1,outcome,[8],inactive
same,Potency,[9],inactive
O=C1OC(=O)c2ccccc21,outcome,[2],inactive
C=CCn1c(=S)[nH]c2scc(-c3ccco3)c2c1=O,outcome,[8],inactive
same,Potency,[9],inactive
Cc1cc(C)c2nc(-c3ccco3)cc(C(=O)O)c2c1,outcome,[8],inactive
same,Potency,[7],12.6 µM (active)
same,Potency,[9],inactive
Cc1ccc(-c2nc(SCC(=O)Nc3ccccc3OC(F)F)c3c(C)c(C(=O)O)sc3n2)cc1,outcome,[8],inactive
same,Potency,[7],7.94 µM (active)
same,Potency,[9],11.2 µM (active)
CC/C=C/C/C=C/C/C=C/CCCCCCCC(=O)OCC,Potency,[3],inactive
